Reference: PubChem BioAssay (Tox21)
Inconclusive results are not listed. A call without a number means that no potency is given here. Active and inactive are the calls of the source. The call rests on the fitted dose curve; in most records, active means well fitted activation curve with a large enough effect in the repeat runs; inconclusive means weak or mixed curves; inactive means flat fitted curve, though single readings scatter.

Test: A CellTox Green Cytotoxicity Assay to monitor cytotoxicity in HepG2 cells - 40 hour (AID 1224879); further: nearly all actives have a fitted effect of over 40% in size
Conditions: CellTox Green fluorescence; series mostly up to 76.8 µM
Description: National Center for Advancing Translational Sciences [NCATS]
NIH Chemical Genomics Center [NCGC]
U.S. Environmental Protection Agency [EPA]
National Institutes of Environmental Health Sciences [NIEHS]
National Toxicology Program [NTP]
Cell-based models are critical for drug discovery. Determining the natural cytotoxic effects resulting from test compounds is an essential research activity. A CellTox Green Cytotoxicity Assay to monitor cytotoxicity in real time of continues cell culture during 40 hours of the compound treatment was used to screen Tox21 10K library compounds in HepG2 cells. CellTox Green Cytotoxicity Assay is a nonlytic, homogeneous, biofluorescent method to measure cytotoxicity in cell culture after experimental manipulation. The assay system uses a proprietary asymmetric cyanine dye that is excluded from viable cells but preferentially stains the dead cell's DNA. […] Viable cells produce no appreciable increases in fluorescence. Therefore, the fluorescence signal produced by the binding interaction with dead cell DNA is proportional to cytotoxicity.
The mixture of HepG2 cell suspension and reagents were dispensed at 600cells/6 ul/well in 1536-well tissue culture treated black solid bottom plates using a Multidrop dispenser. After the assay plates were incubated at a 37 C/5% CO2 incubator for 5 hours, 23 nL of compounds dissolved in DMSO, positive and negative controls was transferred to the assay plate by a pintool work station. The plates were incubated at 37 C for 40 hours. The fluorescence intensity were measured at 0h, 8h, 16h, 24h, 32h and 40h time points using ViewLux plate reader during compound treatment.
Potency means the concentration at half of the fitted maximal effect.

Which Potency does the source give for `Cc1ccc(S(=O)(=O)NC(=O)NC2CCCC2)cc1` here?
Its Potency is “inactive”.

Which Potency does the source give for `CC(=O)Nc1cccc(N)c1` here?
The Potency was “inactive”.

With `O=C(Cl)c1ccc(F)c(Cl)c1` as the compound, how does the Potency read?
The Potency was “inactive”.

With `O=C(OC1C[C@H]2CC[C@@H](C1)[N+]21CCCC1)C(O)(c1ccccc1)c1ccccc1` (stereo not given in full) as the compound, how does the Potency read?
Its Potency is “inactive”.

For `Nc1nc(Cl)nc2c1ncn2[C@H]1C[C@H](O)[C@@H](CO)O1`, which Potency is on record?
Its Potency is “inactive”.

For `O=[N+]([O-])c1ccccc1CCO`, which Potency is on record?
Its Potency is “inactive”.

For `O=C(c1ccco1)N1CCNCC1`, which Potency is on record?
The Potency was “inactive”.

For `COc1ccc(/C(C)=C/C(=O)O)c(OC)c1`, which Potency is on record?
Its Potency is “inactive”.

With `CC(C)NC(=O)c1ccccc1N` as the compound, how does the Potency read?
The Potency was “inactive”.

With `NCCOCCOCCN` as the compound, how does the Potency read?
The Potency was “inactive”.

For `O=c1[nH][nH]c2ccccc12`, which Potency is on record?
The Potency was “inactive”.

With `O=P(c1ccccc1)(c1ccccc1)c1ccccc1` as the compound, how does the Potency read?
The Potency was “inactive”.

Which Potency does the source give for `CCCCCCCCCCCCN1CCOCC1` here?
Its Potency is “inactive”.

For `O=C1C=CCCC1`, which Potency is on record?
The Potency was “inactive”.

With `O=S(=O)(O)c1cc(Cl)c(Cl)cc1Cl` as the compound, how does the Potency read?
Its Potency is “inactive”.

For `CCCc1ccc(OC)cc1`, which Potency is on record?
Its Potency is “inactive”.

With `NC(=O)c1cc[n+](CC2=C(C(=O)[O-])N3C(=O)[C@@H](NC(=O)Cc4cccs4)[C@H]3SC2)cc1` as the compound, how does the Potency read?
Its Potency is “inactive”.

For `CC(C)C/C=C(\C=O)c1ccccc1`, which Potency is on record?
The Potency was “inactive”.

For `c1ccc(-c2ccc(-c3ccccc3)cc2)cc1`, which cytotoxicity increase is on record?
The cytotoxicity increase was 1.53% [at 15.8 µM] (inactive).

Which Potency does the source give for `CC(C)C[C@H](NC(=O)[C@H](Cc1ccccc1)NC(=O)c1cnccn1)B(O)O` here?
The Potency was 0.0151 µM (active).

For `CS(C)=O`, which Potency is on record?
Its Potency is “inactive”.

With `CCCCCCCCCCCCCCCCN` as the compound, how does the Potency read?
The Potency was 23.9 µM (active).

Which Potency does the source give for `CC(C(=O)O)c1ccc2c(c1)Cc1cccnc1O2` (stereo not given) here?
The Potency was “inactive”.

With `CC(O)CN` (stereo not given) as the compound, how does the Potency read?
The Potency was “inactive”.

Which Potency does the source give for `Cc1cc(N)n(-c2ccccc2)n1` here?
Its Potency is “inactive”.

With `CC(C(=O)O)c1ccc(/C=C2\CCCCC2=O)cc1` (stereo not given) as the compound, how does the Potency read?
The Potency was “inactive”.

Which Potency does the source give for `O=C1c2ccccc2C(=O)C1c1ccc2ccccc2n1` here?
The Potency was “inactive”.

For `Cc1c(Nc2ncccc2C(=O)O)cccc1C(F)(F)F`, which Potency is on record?
The Potency was “inactive”.

With `CCOc1ccccc1O` as the compound, how does the Potency read?
Its Potency is “inactive”.

For `C/C(=C\C(C)CC(C)CC(C)C)C1CC(=O)OC1=O` (stereo not given), which Potency is on record?
The Potency was “inactive”.

For `Cc1cc(C)n(CO)n1`, which Potency is on record?
Its Potency is “inactive”.

With `CCCCCCCCOCCCN` as the compound, how does the Potency read?
The Potency was “inactive”.

Which Potency does the source give for `CCc1ccc2c(c1)C(=O)c1ccccc1C2=O` here?
Its Potency is “inactive”.

Which Potency does the source give for `Cc1c(-c2cccnc2)c2ccccc2n1CCCCC(=O)O` here?
Its Potency is “inactive”.

For `O=C(Nc1ccc2c(c1)Cc1ccccc1-2)C(F)(F)F`, which Potency is on record?
Its Potency is “inactive”.

Which Potency does the source give for `CO[C@@H]1[C@@H](O[C@@H]2O[C@H](C)[C@@H](O[C@H]3C[C@@](C)(O)[C@@H](O)[C@H](C)O3)[C@H](N(C)C)[C@H]2O)[C@@H](CC=O)C[C@@H](C)[C@@H](O[C@@H]2CC[C@H](N(C)C)[C@@H](C)O2)/C=C/C=C/C[C@@H](C)OC(=O)C[C@H]1OC(C)=O` here?
Its Potency is “inactive”.

For `Cc1cc(SC2=C(O)C[C@@](CCc3ccc(N)cc3)(C(C)C)OC2=O)c(C(C)(C)C)cc1CO`, which Potency is on record?
The Potency was “inactive”.

For `CC(C)(O)C(=O)O`, which Potency is on record?
The Potency was “inactive”.

With `Nc1ncnc2c1ncn2[C@@H]1O[C@H](CO)[C@@H](O)[C@H]1O` as the compound, how does the Potency read?
Its Potency is “inactive”.

With `CC(Cc1ccccc1)(NC(=O)CN)c1ccccc1` (stereo not given) as the compound, how does the Potency read?
Its Potency is “inactive”.
